Assay results reported in PubChem BioAssay AID594 (National Center for Advancing Translational Sciences (NCATS), 2007).
Out of some 59,000 compounds screened, about 30 (0.05%) were called active. This is one part of a sample in which actives are shown more often than they occur. No stated cut-off is given here; in the data, active means max dye-equivalent concentration above about 11 nM; inconclusive means between about 1.1 nM and that limit; inactive means weaker than that.

Test: qHTS Assay for Spectroscopic Profiling in Rhodamine Spectral Region
Conditions: Rhodamine-region fluorescence, 547/598 nm, Tris buffer; active compounds read high
Text: NIH Molecular Libraries Screening Centers Network [MLSCN] NIH Chemical Genomics Center [NCGC] […] Occasionally, the artifactual effect may originate from the compound#s own spectral or other biophysical properties which generally tend to track its assay concentration. Pre-screening/profiling the library with respect to the compounds# spectral properties should help one exclude false positives early on. While the most informative fluorescent profiling data set is obtained by performing a full excitation and emission scan of each well by using a monochromator-based plate reader, such an approach is practical only on a very limited scale as scanning each well requires long time. An alternative approach, applied here, is to perform plate reader scans using selected excitation and emission wavelength pairs to generate a multidimensional relational database that correlates compound concentration and the respective relative fluorescence intensity at a given wavelength set. A standard curve of rhodamine present on each plate as six-point concentration series, was used to compute a normalized fluorescence response, termed dye-equivalent concentration, for each compound at each concentration.
NCGC Assay Protocol Summary: Buffer: 100 mM Tris buffer, pH 8.0 Dye standard plate: The wells in columns 1 through 4 of a Kalypsys polypropylene 1536-well compound plate were filled with standard solutions of fluorophore corresponding to the spectral region of interest. Solutions of rhodamine were placed in the following wells: E1, F1: 3 mM, E2, F2: 300 uM, E3, F3: 30 uM, E4, F4: zero (DMSO), G1, H1: 3 uM, G2, H2: […], G3, H3: 300 nM, G4, H4: zero (DMSO). Assay Steps: Six uL of buffer were dispensed to 1536-well Greiner black plates. Compounds and dye standards (23 nL) were transferred via Kalypsys PinTool. The plates were incubated for 15 min at room temperature, and then read on ViewLux (Perkin-Elmer) High-throughput CCD imager using 547 nm and 598 nm excitation and emission filter set. Keywords: NIH Roadmap, MLSCN, MLI, MLSMR, qHTS, NCGC, Rhodamine , Fluorescent Profiling.

Structure (SMILES) | max dye-equivalent concentration
Cc1cc(N2CCCC2=O)cc(C)c1S(N)(=O)=O | inactive
O=C1OC(NC(=O)c2ccccc2)C(N2CCOCC2)=C1Cl (centres undefined) | inactive
C[C@H](CCC(=O)O)[C@H]1CC[C@@H]2[C@H]3CC[C@H]4C[C@H](O)CC[C@@]4(C)[C@@H]3CC[C@@]21C | inactive
O=C(c1cc(C(F)(F)F)cc(C(F)(F)F)c1)N1CCC2(CCCN(c3ccccn3)C2)CC1 | inactive
O=C(c1csnn1)N1CCC[C@@]2(CCN(c3cccc(-c4ccccc4)c3)C2)C1 | inactive
CN(CC(=O)NC1CCCCC1)S(=O)(=O)c1ccc(Br)s1 | inactive
CCCC(=O)Nc1nnc(CC(=O)OCC)s1 | inactive
Cc1ccc(CN2C(=O)CCC2C(=O)NCCCN2CCCCC2C)cc1 (centres undefined) | inactive
O=C(CN1CCN(S(=O)(=O)/C=C/c2ccccc2)CC1)NC(=O)NCc1ccco1 | inactive
COc1ccc(Cl)cc1S(=O)(=O)Nc1cccc(C(=O)O)c1 | inactive
CCOC(=O)c1sc(=S)n2c1[nH]c(=O)c1ccc(C(=O)OC)cc12 | inactive
Clc1ccc(Nc2nc(-c3cccs3)cs2)nc1 | inactive
COCCOC(=O)C1=C(C)Nc2nc(C)nn2C1c1ccccc1 (centres undefined) | inactive
O=C(COc1ccc(F)cc1)N(CC1=CCS(=O)(=O)C1)c1ccccc1 | inactive
COCCn1c(=O)c(-c2cccs2)nc2cncnc21 | inactive
CCc1cccc2c3c([nH]c12)C(CC)(CC(=O)O)OCC3 (centres undefined) | inactive
Cc1cc2nc(-c3ccc(NC(=O)c4cccnc4)cc3)oc2cc1C | inactive
Cc1ccc(NC(=O)Cn2nc(C)c3ccccc3c2=O)c(C)c1 | inactive
CN1CCN(c2ncc3nc(-c4ccc(Cl)cc4)c(=O)n(-c4ccccc4)c3n2)CC1 | inactive
Cc1cccc(OCc2nnc(SCc3nc4cc(C(F)(F)F)ccc4c(=O)[nH]3)o2)c1 | inactive
Cc1cc(Cl)ccc1OCC(=O)Oc1c(Cl)c(Cl)c(Cl)c(Cl)c1Cl | inactive
Nc1nonc1-c1noc(-c2ccc(Br)o2)n1 | inactive
CCOC(=O)c1sc(NC(=O)CSc2nnc(-c3ccco3)o2)c(C(=O)OCC)c1C | inactive

Structure (SMILES) | max dye-equivalent concentration
O=S(=O)(NCc1cccnc1)c1ccc(Br)s1 | inactive
O=C(Nc1ccon1)c1sc2ccccc2c1Cl | inactive
CCNc1nc(N)nc(Oc2ccc(OCC)nn2)n1 | inactive
COc1ccc(CCNC(=O)c2cc3sccc3n2C)cc1OC | inactive
CCNS(=O)(=O)c1ccc(NC(=O)Nc2cccc(C(F)(F)F)c2)cc1 | inactive
CCNc1ncc2ncc(=O)n(Cc3cccc(OC)c3)c2n1 | inactive
Cc1nc2ccc(S(=O)(=O)NCC(=O)NCCN3CCCCC3C)cc2s1 (centres undefined) | inactive
CC1=Nn2c(nnc2-c2ccccc2)SC1 | inactive
Cc1ccc(SCc2cc(=O)[nH]c(N3CCCCC3)n2)cc1 | inactive
COc1ccc2[nH]c3c(=O)n(Cc4ccco4)cnc3c2c1 | inactive
CCCCc1nccn1CCn1ccnc1CCCC | inactive
CCn1c(NCCc2ccc(OC)c(OC)c2)nc2c1c(=O)n(C)c(=O)n2C | inactive
COc1ccc(C2C(C(=O)N3CCN(c4ccc(OC)cc4)CC3)c3ccccc3C(=O)N2C)cc1 (centres undefined) | inactive
CCOc1ccccc1/C=c1\sc2nc(-c3ccco3)nn2c1=O | inactive
C/C(O)=C\c1nc(=O)c2c(C)cc(C)nc2n1-c1ccccc1 | inactive
CCN(CC)c1ccc(C(=O)OCC(=O)c2ccco2)cc1 | inactive
O=C1CCCc2c1[nH]c1ccc(Br)cc21 | inactive
Nc1nc(N)c2[nH]c(CNc3ccc(C(=O)O)cc3)nc2n1 | inactive
CCOc1ccc(-c2cn(S(=O)(=O)c3cccc4nsnc34)nc2N)cc1 | inactive
Cc1ccccc1NC(=O)c1cc(S(=O)(=O)N2CCOCC2)cs1 | inactive
Cc1noc(C)c1-c1cc(NCc2cccnc2)ncn1 | inactive
CC(=O)NC(Cc1ccc(F)cc1)C(=O)O (centres undefined) | inactive
COc1ccc(S(=O)(=O)NC2(C(F)(F)F)N=C3SCCN3C2=O)cc1 (centres undefined) | inactive

Structure (SMILES) | max dye-equivalent concentration
CCCC1CC(C)(C(=O)Cn2[nH]c(=O)ccc2=O)OC1=O (centres undefined) | inactive
O=C(NCc1ccccc1)C1C(=O)N(Cc2ccccc2)C(=O)C1C1(O)CCCC1 (centres undefined) | inactive
CC(=O)c1cccc(NC(=O)N2CCCC2C(=O)NCCC(C)C)c1 (centres undefined) | inactive
Cc1ccc(C)c(NC(=O)C2CCCN2C(=O)OC(C)(C)C)c1 (centres undefined) | inactive
CS(=O)(=O)N1CCC2(CC1)CN(c1ccncc1)C2 | inactive
Cc1ccc(C(=O)Nc2ccccc2C(=O)NC2CCCCC2)cc1S(=O)(=O)N1CCOCC1 | inactive
Cc1nc2cc(-c3ccc(F)cc3)nn2c(N2CCOCC2)c1C | inactive
COCCNC(=O)CN(C(=O)CCC(=O)Nc1cc(C)on1)c1ccc(C)cc1C | inactive
COc1ccc(CCNC(=O)CN2CCC(n3nnc4cc(F)ccc43)CC2)cc1OC | inactive
O=C(CCn1c(=O)oc2ccccc21)Nc1ccon1 | inactive
COc1cc(OC)c(C(=O)Nc2ccc(N(C)C)cc2)cc1OC | inactive
Cc1cc(=O)oc(C)c1C(=O)NC1CC(C)(C)NC(C)(C)C1 | inactive
Cc1cc(=O)cc(C)[nH]1 | inactive
C/C(=N\O)C1(C)N(O)C(C)(C)C(c2ccc(Br)cc2)=[N+]1[O-] (centres undefined) | inactive
CCOC(=O)N1CCN(C(=O)c2cc3c(ccc4ccccc43)oc2=O)CC1 | inactive
CC(C)(O)C#Cc1ccc(C(=O)N2CCC(C(N)=O)(N3CCCCC3)CC2)cc1 | inactive
CNC(=O)c1cc2c(ccc3ccccc32)oc1=N | inactive
COc1cc(C2C(C(=O)c3sc(C)nc3C)=C(O)C(=O)N2CCN(C)C)cc(OC)c1OC (centres undefined) | inactive
O=C(CSc1nc2cc3c(cc2c(=O)n1CCC1=CCCCC1)OCO3)NCc1ccco1 | inactive
O=C(CSc1nnc(-c2ccccc2)o1)N1CCOCC1 | inactive
Cc1ccc2c(c1)c1ncn(CCC3=CCCCC3)c(=O)c1n2C | inactive
CN(c1ccccc1)c1ccc(/C=c2\s/c(=C(/C#N)C(=O)C(C)(C)C)n(Cc3ccco3)c2=O)cc1 | 36 nM (active)
FC(F)(F)c1ccccc1-c1cc(NCc2ccccc2)ncn1 | inactive
